3CLpro inhibitor: SARS-CoV 3CLpro protease inhibitors, primary screen, biochemical, quenched FRET | Replicase polyprotein 1ab (Severe acute respiratory syndrome coronavirus), P0C6X7 | recombinant SARS-CoV 3CLpro, quenched FRET peptide cleavage | inhibition, % at 6 µM | hit rate 0.14% among 290,000 | AID 1706, 2009; in the data active means inhibition above about 12%
Mtb FBA inh: Mtb FBA enzyme inhibitors, primary screen, biochemical, fluorescence, strain H37Rv. Fructose-bisphosphate aldolase (Mycobacterium tuberculosis (strain ATCC 25618 / H37Rv)), …. purified M. tuberculosis FBA, fluorescence read-out. inhibition, % at 1 µM. hit rate 2.3% among 360,000. AID 588726, 2011; in the data active means inhibition above about 27%;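 further: 0% = vehicle and 100% = reference inhibitor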
Target sequence (P9WQA3 whole entry, looked up): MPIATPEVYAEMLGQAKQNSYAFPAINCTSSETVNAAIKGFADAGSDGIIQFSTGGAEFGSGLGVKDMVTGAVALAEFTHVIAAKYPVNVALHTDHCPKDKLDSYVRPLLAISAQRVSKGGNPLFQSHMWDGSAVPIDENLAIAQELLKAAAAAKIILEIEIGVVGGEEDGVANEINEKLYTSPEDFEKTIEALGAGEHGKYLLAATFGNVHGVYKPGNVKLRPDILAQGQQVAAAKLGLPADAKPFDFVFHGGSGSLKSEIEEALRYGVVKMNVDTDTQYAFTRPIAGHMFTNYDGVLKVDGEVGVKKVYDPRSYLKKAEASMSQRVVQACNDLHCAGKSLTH
Mtb BioA inh: M. tuberculosis BioA enzyme inhibitors, primary screen, biochemical, plate reader, single point, HTS; purified M. tuberculosis BioA enzyme; inhibition, % at 9.99 µM; hit rate 0.096% among 360,000; in the data active means inhibition above about 40%; inconclusive means no clear call, values can overlap the other calls
FadD28 FP inh: inhibitors of FadD28 bisubstrate probe binding, primary screen, biochemical, fluorescence polarization, single point. Mycobacterium tuberculosis FadD28 fatty-acid-AMP ligase. hit rate 0.22% among 360,000. inhibition, % at 12.5 µM; in the data active means inhibition above about 8.5%, passing the limit was not always enough; inconclusive means no clear call, values can overlap the other calls
GDH-TPI inh: GDH-TPI coupling enzyme inhibitors, primary screen, artefact control for M. tuberculosis FBA inhibitor project, biochemical, absorbance, full deck; GDH-TPI coupled enzyme counterscreen, NADH absorbance; AID 588335, 2011; inhibition, % at 4.8 µM; hit rate 1.2% among 360,000; in the data active means inhibition above about 30%;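 further: 0% = DMSO wells and 100% = wells lacking the enzyme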
* marks the source's active call; other numbers are inactive results; ? = inconclusive; . = no result given; + = active, no number. This is a sample that favours compounds with a hit; in the whole collection about 3.1% have one here.

SMILES	3CLpro inhibitor	Mtb FBA inh	Mtb BioA inh	FadD28 FP inh	GDH-TPI inh
CC(=O)C(C)Oc1ccc2c3c(c(=O)oc2c1)CCCCC3 (configuration not stated)	3	176*	-18	-3	12
Cc1ccc(C)n1C(CC(=O)O)c1ccc(C#N)cc1 (configuration not stated)	1	-1	.	11*	1
Cc1ccc(-c2c(C(=O)N/N=C/c3cccs3)nnn2-c2nonc2N)cc1	6	-1	-3	-4	24
CCC(=O)Nc1ccc2c(c1)C(=O)N(C)[C@@H]1CC[C@@H](CC(=O)N3CCCCC3)O[C@H]1CO2	.	.	0	.	.
CCN(CC)c1ccc(/C=N/NC(=O)c2ccco2)cc1	-3	-2	0	-3	43*
CC1CCN(C(=O)CSc2nc(N)c3c4c(sc3n2)CN(C)CC4)CC1	0	31*	3	-2	11
CCCCn1c(/N=C/c2ccc(N(C)C)cc2)nc2ccccc21	2	-4	-1	-1	52*
COc1ccc(CCNC(=O)COc2ccc(-c3ccc(C#N)cc3)cc2)cc1	1	-1	-1	-3	-6
Cc1ccc(/C=N/Nc2ccc3c(C(F)(F)F)cc(C(F)(F)F)nc3n2)cc1	2	0	0	-5	-3
O=C(Nc1cccc(Cl)c1)N[C@@H]1CC[C@H](CCNC(=O)C2CCOCC2)O[C@H]1CO	.	.	-1	.	.
O=C(NCCCN1CCOCC1)c1cc(-c2ccc(F)cc2)nc2ccccc12	.	11	0	1	5
O=C(C(=O)N1CCOCC1)c1cn(Cc2ccc(F)cc2)c2ccccc12	-5	-4	2	-1	32*
CC(CC(=O)Nc1ccc2c(c1)c(=O)n(C)n2Cc1cccc(C(F)(F)F)c1)C(F)(F)F (configuration not stated)	.	126*	-1	-5	5
COCC(C)OC(=O)c1c(N)n(Cc2ccco2)c2nc3ccccc3nc12 (configuration not stated)	-1	130*	0	-4	12
COC(=O)c1ccc2c(C)c(C(C)(C)O)[nH]c2c1	-2	+	-2	1	19
Cc1ccc(S(=O)(=O)Nc2ccc3c(c2)CC(=O)N([C@@H](C)CO)C[C@@H](C)[C@H](CN(C)Cc2ccc(Cl)c(Cl)c2)O3)cc1	.	.	0	.	.
COC(=O)c1cc2c(s1)-c1ccccc1CC2	0	94*	-1	-2	6
COc1ccc2ccccc2c1/C=N\NC(=O)c1cccnc1	.	2	-1	0	35*
O=C(O)CSc1ncnc2sc(-c3ccccc3)cc12	11	6	.	-4	19
COc1ccc(C)c2sc(N(CCN(C)C)C(=O)/C=C/c3cccs3)nc12	4	0	0	-3	31*
CS(=O)(=O)c1ccc2nc(NC(=O)c3ccc(Cn4cc(Br)cn4)o3)sc2c1	2	18	-1	-5	31*
COc1ccc(-c2cc(C(=O)N/N=C/c3sccc3C)c3ccccc3n2)c(OC)c1	-3	-1	-1	-3	34*
COC(=O)/C=c1/s/c(=C(/C#N)C(=O)N2CCOCC2)n(-c2ccccc2)c1=O	0	2	-2	-1	40*
O=C(C[C@@H]1C=C[C@@H](NC(=O)c2cccc(F)c2)[C@H](CO)O1)NCc1ccc(Oc2ccccc2)cc1	.	.	-3	.	.
C[C@H]1CCCCO[C@@H](CN(C)Cc2ccc(C(=O)O)cc2)[C@@H](C)CN([C@@H](C)CO)C(=O)c2cc(NC(=O)Nc3ccccc3)ccc2O1	.	.	1	.	.
SMILES	3CLpro inhibitor	Mtb FBA inh	Mtb BioA inh	FadD28 FP inh	GDH-TPI inh
COCCNc1nc(NCCCN2CCCC2=O)c2sc(-c3ccccc3)cc2n1	.	16	1	-11	31*
N=c1c2c(-c3ccccc3)c(-c3ccccc3)n(Cc3ccco3)c2ncn1CCCN1CCOCC1	-2	-2	.	8.8*	-8
CC1(C)Cc2c(C#N)c(N3CCN(C(=O)c4ccccc4)CC3)nc(Cc3ccccc3)c2CO1	7	2	1	-1	4
C[C@@H]1CCCCO[C@H](CN(C)C(=O)C2CCCCC2)[C@@H](C)CN([C@@H](C)CO)C(=O)c2cc(NS(=O)(=O)c3ccc(F)cc3)ccc2O1	.	.	1	.	.
N#Cc1nc(COc2ccccc2Cl)oc1NCc1ccc(F)cc1	1	0	-4	-3	0
Cc1cccc(C)c1NC(=O)/C(C#N)=C/c1cccs1	6	3	0	0	42*
O=C1C=C(c2ccc3[nH]ccc3c2)CCC1	.	-2	1	-2	35*
Cn1c(C(=O)NCC2CCCO2)cc2c(=O)n3ccccc3nc21 (configuration not stated)	3	+	-1	-3	14
CN1C[C@H]2[C@@H](c3ccccc31)[C@H](CO)N2C(=O)Nc1cccc(F)c1	.	.	0	.	.
Cc1ccc(S(=O)(=O)Nc2ccc3c(c2)C(=O)N([C@@H](C)CO)C[C@H](C)[C@H](CN(C)CC2CCCCC2)OCCCC[C@H](C)O3)cc1	.	.	0	.	.
C=CCNC(=O)[C@H]1[C@@H]2C(=O)O[C@@H](c3ccccc3)[C@@H](c3ccccc3)N2[C@@H](c2ccc(OCCO)cc2)[C@]12C(=O)Nc1ccccc12	.	.	-1	.	.
CCOC(=O)c1cc2c(=O)n3ccccc3nc2n(C(C)C)c1=NC(=O)c1c(-c2c(F)cccc2Cl)noc1C	1	26	.	-3	3
CO[C@@H]1CN(C)C(=O)c2ccc(NC(C)=O)cc2OC[C@H](C)N(C(=O)Cc2cccnc2)C[C@H]1C	.	.	1	.	.
O=C(Nc1ccc(F)cc1)N1[C@H](CO)[C@H]2c3ccccc3NC[C@H]21	.	.	-4	.	.
Cc1cc(OCC(=O)OC(C)C)c2c3c(c(=O)oc2c1)CCCC3	-1	13	-4	-2	5
Cc1ccc(CNC(=O)c2cc3c(=O)n4ccccc4nc3n(CC3CCCO3)c2=N)cc1 (configuration not stated)	0	+	.	-3	3
C[C@@H]1CN([C@H](C)CO)C(=O)Cc2cc(NC(=O)C3CC3)ccc2O[C@@H]1CN(C)C(=O)Nc1ccccc1	.	.	-2	.	.
COc1ccccc1C#Cc1ccc2c(c1)O[C@H](CN(C)C(C)=O)[C@H](C)CN([C@H](C)CO)S2(=O)=O	.	.	1	.	.
CS(=O)(=O)Nc1ccc2c(c1)[C@@H]1C[C@@H](CC(=O)NCc3ccc(Cl)cc3)O[C@H](CO)[C@@H]1O2	.	.	0	.	.
CCCCc1cc(=O)oc2c(CN3CCCC3)c(O)ccc12	0	+	0	-4	4
O=C1NC(=Nc2ccccc2Cl)S/C1=C\c1ccc(C(=O)O)cc1	0	-2	-1	-6	41*
CC(C)=CCC/C(C)=C/COc1ccc2ccc(=O)oc2c1	0	15	0	-2	28
CN(C)c1ccc(C(=O)Nc2nnc(C3=COCCO3)o2)cc1	4	3	-3	-2	41*

Assay outcomes deposited in PubChem BioAssay by several laboratories.
